# Test results as given in PubChem BioAssay (Tox21).
# Results filed as inconclusive are left out. Entries that show only a call come without a potency. Calls of active or inactive are those of the source. Unless noted, the call rests on the fitted dose curve; in most records, active means well fitted curve in the direction sought with a large enough effect in the repeat runs; inconclusive means weak or mixed curves; inactive means no such curve, though single readings can be large; an effect the other way counts as inactive or inconclusive.
# What was measured:
# [1] = Human pregnane X receptor (PXR) small molecule agonists, qHTS cell viability counter screen (AID 1346977); further: nearly all actives have a fitted effect of over 50% in size
# How it was run: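 PXR-Luc HepG2, 2,000 cells/well, 5% charcoal-stripped FBS; 5hr settle; cpd 24hr, 37C/5% CO2; CellTiter-Fluor at 23hr, read 1hr later (fluorescence).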
# [2] = Caspase-3/7 induction in HepG2 cells by small molecules, qHTS assay (AID 1346978); further: nearly all actives have a fitted effect of over 15% in size
# How it was run: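 Caspase-3/7 induction was measured by Caspase-Glo 3/7 luminescence (30 min, room temperature) after a 17 hr compound exposure of wild-type HepG2 cells seeded at 2,000 per well and pre-incubated 5 hr.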
# [3] = Caspase-3/7 induction in CHO-K1 cells by small molecules, qHTS cell viability counter screen (AID 1346979); further: nearly all actives have a fitted effect of over 35% in size
# How it was run: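 Cells (CHO-K1, wild type) are plated at 1,500 per well and incubated 5hr. Test compounds in DMSO are then pinned in, followed by 16hr at 37C and 5% CO2. Viability is read by CellTiter-Fluor fluorescence after 1hr.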
# [4] = Caspase-3/7 induction in CHO-K1 cells by small molecules, qHTS assay (AID 1346980); further: nearly all actives have a fitted effect of over 15% in size
# How it was run: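 Luminescent Caspase-Glo 3/7 read (30min, room temperature) quantified apoptosis induction. Cells were wild-type CHO-K1, treated with compound for 17hr at 37 C and 5% CO2.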
# [5] = Caspase-3/7 induction in HepG2 cells by small molecules, qHTS cell viability counter screen (AID 1346981); further: series mostly up to about 92 µM; nearly all actives have a fitted effect of over 30% in size
# How it was run: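 Wild-type HepG2 cells, 2,000/well, settled 5 hr at 37 C, 5% CO2 before compound addition. Viability read by CellTiter-Fluor fluorescence, reagent added after 16 hr compound exposure, then 1 hr at 37C, in the same wells as the caspase read.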
# [6] = biological target: Nuclear receptor subfamily 1 group I member 2 (Homo sapiens) (UniProt O75469); assay: Human pregnane X receptor (PXR) small molecule agonists, qHTS assay (AID 1346982); further: nearly all actives have a fitted effect of over 35% in size; further: potency means the concentration at half of the fitted maximal effect
# How it was run: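 PXR-Luc HepG2 reporter cells (CYP3A4-driven luciferase) in 5% charcoal-stripped FBS medium, plated 5 h before compound addition, then treated 24 h at 37C. Luciferase read by ONE-Glo luminescence after 30 min at room temperature.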
# [7] = biological target: Acetylcholinesterase (Homo sapiens) (UniProt P22303); assay: Acetylcholinesterase (AChE) small molecule antagonists: colormetric cell-based qHTS assay (AID 1347395; calls by dose curve; further: nearly all actives have a fitted effect of over 30% in size; further: potency means the concentration at half of the fitted maximal effect)
# How it was run: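 Colorimetric read-out: DTNB detects thiocholine released when cellular AChE in SH-SY5Y cells hydrolyses acetylthiocholine. Cells attached overnight, received compound for 30 min at 37 C, then substrate mix for 90 min at 37 C.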
# [8] = biological target: Acetylcholinesterase (Homo sapiens) (UniProt P22303); assay: Acetylcholinesterase (AChE) small molecule antagonists: enzyme-based qHTS assay (AID 1347397; calls by dose curve; further: nearly all actives have a fitted effect of over 55% in size; further: potency means the concentration at half of the fitted maximal effect); conditions: Potency: AChE enzyme activity inhibition
# How it was run: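 Absorbance-based detection of thiocholine with DTNB served as the read-out. Recombinant human AChE was exposed to compound for 30 min at RT before a 10 min RT incubation with acetylthiocholine.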
# [9] = biological target: Acetylcholinesterase (Homo sapiens) (UniProt P22303); assay: Acetylcholinesterase (AChE) small molecule antagonists: fluorescence cell-based qHTS assay (AID 1347398; calls by dose curve; further: nearly all actives have a fitted effect of over 50% in size; further: potency means the concentration at half of the fitted maximal effect); conditions: Potency: AChE activity
# How it was run: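 Fluorimetric cell-based assay: intact SH-SY5Y cells, 30 min compound preincubation at 37 C, acetylthiocholine substrate with thiol probe Thiolite Green, 40 min RT development, fluorescence 490/520 nm.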
# [10] = biological target: Acetylcholinesterase (Homo sapiens) (UniProt P22303); assay: Acetylcholinesterase (AChE) small molecule antagonists: enzyme-based qHTS assay with human liver microsomes (AID 1347399; calls by dose curve; further: nearly all actives have a fitted effect of over 60% in size; further: potency means the concentration at half of the fitted maximal effect); conditions: Potency: qHTS inhibition
# How it was run: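 Recombinant human AChE (50 mU/mL in the enzyme mix) and human liver microsomes (0.25 mg/mL final) were preincubated with compound and NADPH (0.25 mg/mL final) for 30 min at 37 C. Acetylthiocholine/DTNB was then added; thiocholine was read colorimetrically after 10 min at room temperature.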
# [11] = biological target: Cytochrome P450 2D6 (Homo sapiens) (UniProt P10635); assay: Cytochrome P450 Family 2 Subfamily D Member 6 (CYP2D6) small molecule antagonists: luciferase reporter qHTS assay (AID 1671196); further: nearly all actives have a fitted effect of over 50% in size; further: potency means the concentration at half of the fitted maximal effect
# How it was run: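 Cell-free P450-Glo system: CYP2D6 with proluciferin substrate was pre-incubated with compound for 10 min, then reacted with NADPH regeneration for 1 h at room temperature. Luciferin product was detected after 20 min, and data were reported as relative luminescence units.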
# [12] = biological target: Cytochrome P450 2C19 (Homo sapiens) (UniProt P33261); assay: Cytochrome P450 Family 2 Subfamily C Member 19 (CYP2C19) small molecule antagonists: luciferase reporter qHTS assay (AID 1671197); further: nearly all actives have a fitted effect of over 65% in size; further: potency means the concentration at half of the fitted maximal effect
# How it was run: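 Enzyme-substrate mix with proluciferin substrate (P450-Glo CYP2C19 system) preincubated with compounds 10 min at room temperature; NADPH regeneration solution added, 37C for 1 h; detection reagent stops reaction, luminescence read after 20 min. Ketoconazole positive control.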
# [13] = biological target: Cytochrome P450 2C9 (Homo sapiens) (UniProt P11712); assay: Cytochrome P450 Family 2 Subfamily C Member 9 (CYP2C9) small molecule antagonists: luciferase reporter qHTS assay (AID 1671198); further: nearly all actives have a fitted effect of over 50% in size; further: potency means the concentration at half of the fitted maximal effect
# How it was run: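 Enzyme-substrate mix preincubated with compound 10 min at room temperature; reaction started with NADPH regeneration solution, 1 h 37C. Luminescent luciferin product read after 20 min detection reagent.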
# [14] = biological target: Voltage-gated inwardly rectifying potassium channel KCNH2 (Homo sapiens) (UniProt Q12809); assay: Human Ether-a-go-go-Related Gene (hERG) channel small molecule antagonists: fluorescence cell-based qHTS assay (AID 1671200); further: nearly all actives have a fitted effect of over 50% in size; further: potency means the concentration at half of the fitted maximal effect
# How it was run: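 Channel function was assessed by thallium flux. Cells seeded the previous day and kept at 37 C took up FluxOR II dye over 1 h in the dark at room temperature, then sat another 10 min before stimulation.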
# [15] = biological target: Cytochrome P450 3A4 (Homo sapiens) (UniProt P08684); assay: Cytochrome P450 Family 3 Subfamily A Member 4 (CYP3A4) small molecule antagonists: luciferase reporter qHTS assay (AID 1671201); further: nearly all actives have a fitted effect of over 50% in size; further: potency means the concentration at half of the fitted maximal effect
# How it was run: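 Compounds in DMSO were pin-transferred onto CYP3A4 enzyme-substrate mix and held 10 min at room temperature. NADPH regenerating solution started the reaction for 1 h; luciferin detection reagent stopped it, and luminescence was read after 20 min.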
# [16] = biological target: Cytochrome P450 1A2 (Homo sapiens) (UniProt P05177); assay: Cytochrome P450 Family 1 Subfamily A Member 2 (CYP1A2) small molecule antagonists: luciferase reporter qHTS assay (AID 1671199); further: nearly all actives have a fitted effect of over 50% in size; further: potency means the concentration at half of the fitted maximal effect
# How it was run: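 P450-Glo CYP1A2 enzyme–proluciferin substrate mix with compound 10 min at room temperature, then NADPH regeneration 1 h at room temperature. Luciferin detection reagent added, luminescence read after 20 min; furafylline positive control.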
# Voltage-gated inwardly rectifying potassium channel KCNH2 (Homo sapiens), sequence (Q12809 whole entry, looked up): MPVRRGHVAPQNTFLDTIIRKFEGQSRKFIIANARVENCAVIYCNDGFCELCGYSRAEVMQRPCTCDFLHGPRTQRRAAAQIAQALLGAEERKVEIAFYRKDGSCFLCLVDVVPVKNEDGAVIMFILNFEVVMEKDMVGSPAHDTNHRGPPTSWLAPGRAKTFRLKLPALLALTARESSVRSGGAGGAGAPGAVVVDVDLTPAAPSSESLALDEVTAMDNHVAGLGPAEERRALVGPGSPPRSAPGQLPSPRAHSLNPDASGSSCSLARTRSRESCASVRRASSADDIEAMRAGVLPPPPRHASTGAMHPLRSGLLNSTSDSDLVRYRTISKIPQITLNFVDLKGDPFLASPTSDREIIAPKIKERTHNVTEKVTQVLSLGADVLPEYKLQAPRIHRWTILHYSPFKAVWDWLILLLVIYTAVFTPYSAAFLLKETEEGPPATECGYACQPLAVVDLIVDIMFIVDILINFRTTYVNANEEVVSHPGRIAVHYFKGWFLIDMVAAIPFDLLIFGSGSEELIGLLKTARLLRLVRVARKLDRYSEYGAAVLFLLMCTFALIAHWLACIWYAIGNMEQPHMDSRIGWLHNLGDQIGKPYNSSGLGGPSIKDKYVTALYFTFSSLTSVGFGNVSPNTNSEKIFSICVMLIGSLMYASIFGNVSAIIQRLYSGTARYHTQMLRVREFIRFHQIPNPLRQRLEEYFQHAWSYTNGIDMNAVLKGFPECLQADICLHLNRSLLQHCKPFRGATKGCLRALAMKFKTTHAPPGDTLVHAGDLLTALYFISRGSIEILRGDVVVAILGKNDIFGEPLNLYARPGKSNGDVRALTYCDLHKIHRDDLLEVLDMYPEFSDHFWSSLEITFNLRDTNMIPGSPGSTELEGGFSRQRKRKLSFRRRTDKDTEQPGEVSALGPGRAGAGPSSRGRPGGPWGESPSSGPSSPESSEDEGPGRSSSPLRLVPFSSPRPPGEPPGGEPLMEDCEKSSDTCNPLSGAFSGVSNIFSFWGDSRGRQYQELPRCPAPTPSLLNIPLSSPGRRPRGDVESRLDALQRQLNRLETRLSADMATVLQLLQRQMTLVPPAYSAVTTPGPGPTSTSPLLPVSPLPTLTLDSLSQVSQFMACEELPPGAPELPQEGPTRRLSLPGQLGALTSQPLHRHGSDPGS
# Nuclear receptor subfamily 1 group I member 2 (Homo sapiens), sequence (O75469 whole entry, looked up): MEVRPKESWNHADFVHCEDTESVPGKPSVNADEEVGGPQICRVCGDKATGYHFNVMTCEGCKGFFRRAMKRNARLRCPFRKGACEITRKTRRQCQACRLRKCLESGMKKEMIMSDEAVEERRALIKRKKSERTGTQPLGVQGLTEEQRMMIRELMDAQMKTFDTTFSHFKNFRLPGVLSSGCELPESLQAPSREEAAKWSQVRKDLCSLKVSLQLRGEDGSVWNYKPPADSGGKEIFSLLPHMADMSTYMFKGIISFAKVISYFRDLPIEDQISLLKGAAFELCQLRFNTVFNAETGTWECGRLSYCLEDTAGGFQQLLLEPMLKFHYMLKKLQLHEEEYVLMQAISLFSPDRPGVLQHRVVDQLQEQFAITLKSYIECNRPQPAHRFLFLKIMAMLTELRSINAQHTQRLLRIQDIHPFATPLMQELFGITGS
# Cytochrome P450 2C19 (Homo sapiens), sequence (P33261 whole entry, looked up): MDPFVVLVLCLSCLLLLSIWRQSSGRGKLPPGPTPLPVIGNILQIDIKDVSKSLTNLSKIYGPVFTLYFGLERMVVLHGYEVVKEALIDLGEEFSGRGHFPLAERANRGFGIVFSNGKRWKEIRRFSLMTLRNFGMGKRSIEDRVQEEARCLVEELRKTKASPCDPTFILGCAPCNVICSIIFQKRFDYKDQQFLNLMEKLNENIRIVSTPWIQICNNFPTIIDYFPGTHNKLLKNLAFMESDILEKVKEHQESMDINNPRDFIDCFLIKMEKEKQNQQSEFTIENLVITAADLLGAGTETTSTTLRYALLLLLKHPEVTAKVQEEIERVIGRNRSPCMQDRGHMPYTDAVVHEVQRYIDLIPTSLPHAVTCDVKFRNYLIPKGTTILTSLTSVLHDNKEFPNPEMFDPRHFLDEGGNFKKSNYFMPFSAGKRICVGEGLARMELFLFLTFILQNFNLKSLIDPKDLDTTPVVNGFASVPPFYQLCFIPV
# Cytochrome P450 2C9 (Homo sapiens), sequence (P11712 whole entry, looked up): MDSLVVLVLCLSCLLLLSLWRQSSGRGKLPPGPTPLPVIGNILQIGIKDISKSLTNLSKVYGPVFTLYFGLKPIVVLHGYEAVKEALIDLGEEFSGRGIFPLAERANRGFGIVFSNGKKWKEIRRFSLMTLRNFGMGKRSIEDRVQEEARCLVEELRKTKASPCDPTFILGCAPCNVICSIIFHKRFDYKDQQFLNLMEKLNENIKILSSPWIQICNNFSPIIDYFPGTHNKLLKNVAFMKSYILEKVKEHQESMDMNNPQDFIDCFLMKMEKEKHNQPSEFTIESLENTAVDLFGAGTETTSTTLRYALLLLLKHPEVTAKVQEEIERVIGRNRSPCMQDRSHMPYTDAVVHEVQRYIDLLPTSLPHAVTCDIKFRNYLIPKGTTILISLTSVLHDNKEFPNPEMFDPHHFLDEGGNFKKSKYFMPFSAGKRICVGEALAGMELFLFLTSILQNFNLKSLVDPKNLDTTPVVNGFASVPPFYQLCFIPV
# Cytochrome P450 1A2 (Homo sapiens), sequence (P05177 whole entry, looked up): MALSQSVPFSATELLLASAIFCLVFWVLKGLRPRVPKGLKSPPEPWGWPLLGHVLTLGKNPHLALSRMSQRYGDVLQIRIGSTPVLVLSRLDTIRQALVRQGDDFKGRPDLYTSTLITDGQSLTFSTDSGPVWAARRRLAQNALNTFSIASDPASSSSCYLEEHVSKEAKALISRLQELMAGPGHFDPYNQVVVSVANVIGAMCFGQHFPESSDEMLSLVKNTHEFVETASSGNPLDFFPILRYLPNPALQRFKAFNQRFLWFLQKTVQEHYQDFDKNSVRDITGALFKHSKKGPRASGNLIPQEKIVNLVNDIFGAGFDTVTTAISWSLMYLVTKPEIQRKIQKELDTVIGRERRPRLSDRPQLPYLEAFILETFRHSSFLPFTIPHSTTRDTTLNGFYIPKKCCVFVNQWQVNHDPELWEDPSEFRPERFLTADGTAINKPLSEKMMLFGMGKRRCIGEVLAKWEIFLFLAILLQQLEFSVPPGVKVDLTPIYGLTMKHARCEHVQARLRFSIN
# Acetylcholinesterase (Homo sapiens), sequence (P22303 whole entry, looked up): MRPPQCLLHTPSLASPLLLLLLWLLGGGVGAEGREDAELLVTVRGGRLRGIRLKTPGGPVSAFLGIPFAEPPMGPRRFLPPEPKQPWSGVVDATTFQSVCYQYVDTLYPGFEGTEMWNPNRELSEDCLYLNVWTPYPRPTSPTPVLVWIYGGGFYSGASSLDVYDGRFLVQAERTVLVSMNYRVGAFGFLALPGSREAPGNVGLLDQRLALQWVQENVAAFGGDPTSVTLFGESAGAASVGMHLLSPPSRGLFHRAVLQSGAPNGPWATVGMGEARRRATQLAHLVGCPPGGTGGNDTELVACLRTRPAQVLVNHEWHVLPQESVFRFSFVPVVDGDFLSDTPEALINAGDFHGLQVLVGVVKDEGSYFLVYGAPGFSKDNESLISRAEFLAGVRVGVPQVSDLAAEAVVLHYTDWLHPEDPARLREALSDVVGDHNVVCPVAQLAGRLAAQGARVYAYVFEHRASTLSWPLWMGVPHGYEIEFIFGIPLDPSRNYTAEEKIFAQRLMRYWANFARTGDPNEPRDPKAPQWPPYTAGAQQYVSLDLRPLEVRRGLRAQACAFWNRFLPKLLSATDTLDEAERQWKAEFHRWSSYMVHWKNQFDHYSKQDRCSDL
# Cytochrome P450 3A4 (Homo sapiens), sequence (P08684 whole entry, looked up): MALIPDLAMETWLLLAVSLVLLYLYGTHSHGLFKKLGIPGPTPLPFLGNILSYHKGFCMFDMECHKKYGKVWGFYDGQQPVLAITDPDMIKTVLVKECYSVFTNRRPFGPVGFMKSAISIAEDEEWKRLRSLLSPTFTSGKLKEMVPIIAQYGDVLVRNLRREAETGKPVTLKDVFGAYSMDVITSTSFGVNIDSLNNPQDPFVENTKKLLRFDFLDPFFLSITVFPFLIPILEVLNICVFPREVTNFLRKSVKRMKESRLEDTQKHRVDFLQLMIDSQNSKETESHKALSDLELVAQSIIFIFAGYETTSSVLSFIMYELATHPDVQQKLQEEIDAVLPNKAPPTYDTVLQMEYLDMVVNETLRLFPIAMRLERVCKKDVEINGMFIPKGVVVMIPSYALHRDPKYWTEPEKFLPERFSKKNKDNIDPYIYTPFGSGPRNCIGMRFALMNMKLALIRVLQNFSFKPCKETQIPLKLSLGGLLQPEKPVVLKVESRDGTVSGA
# Cytochrome P450 2D6 (Homo sapiens), sequence (P10635 whole entry, looked up): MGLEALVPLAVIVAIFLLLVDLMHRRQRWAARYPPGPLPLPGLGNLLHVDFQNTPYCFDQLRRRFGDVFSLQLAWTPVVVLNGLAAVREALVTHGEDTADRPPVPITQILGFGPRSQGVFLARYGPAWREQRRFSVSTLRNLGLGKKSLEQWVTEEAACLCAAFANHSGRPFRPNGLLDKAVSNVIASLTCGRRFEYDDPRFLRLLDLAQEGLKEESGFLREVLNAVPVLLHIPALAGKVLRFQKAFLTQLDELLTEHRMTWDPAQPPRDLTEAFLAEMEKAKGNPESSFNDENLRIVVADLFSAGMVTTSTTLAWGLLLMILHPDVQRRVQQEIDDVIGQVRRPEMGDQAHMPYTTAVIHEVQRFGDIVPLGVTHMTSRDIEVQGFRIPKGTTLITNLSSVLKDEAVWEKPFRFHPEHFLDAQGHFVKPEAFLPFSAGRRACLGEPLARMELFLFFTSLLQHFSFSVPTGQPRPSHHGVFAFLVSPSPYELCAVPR
SMILES,Potency [1],Potency [2],Potency [3],Potency [4],Potency [5],Potency [6],Potency [7],Potency [8],Potency [9],Potency [10],Potency [11],Potency [12],Potency [13],Potency [14],Potency [15],Potency [16]
C1CCC(C2CCCCC2)CC1,inactive,inactive,inactive,inactive,inactive,inactive,inactive,inactive,inactive,inactive,inactive,inactive,inactive,inactive,inactive,–
CC(=O)CC(c1ccc(Cl)cc1)c1c(O)c2ccccc2oc1=O (centres undefined),inactive,inactive,inactive,inactive,inactive,inactive,inactive,inactive,inactive,inactive,inactive,inactive,11.8 µM (active),inactive,inactive,–
Cc1nnc2n1-c1sc(CCC(=O)N3CCOCC3)cc1C(c1ccccc1Cl)=NC2,inactive,inactive,inactive,inactive,inactive,inactive,inactive,inactive,inactive,inactive,inactive,inactive,inactive,inactive,–,–
Nc1cnn(-c2ccccc2)c(=O)c1Cl,inactive,inactive,inactive,inactive,inactive,inactive,inactive,inactive,inactive,inactive,inactive,inactive,–,inactive,inactive,inactive
C=C(C)CN(CC)c1c([N+](=O)[O-])cc(C(F)(F)F)cc1[N+](=O)[O-],inactive,inactive,inactive,inactive,inactive,27.3 µM (active),inactive,inactive,inactive,inactive,inactive,28.3 µM (active),31.7 µM (active),–,inactive,31.7 µM (active)
CC(C1CC1)C(O)(Cn1cncn1)c1ccc(Cl)cc1 (centres undefined),inactive,inactive,inactive,inactive,inactive,27.1 µM (active),inactive,inactive,inactive,inactive,35.4 µM (active),0.354 µM (active),0.126 µM (active),inactive,–,–
ClCCCN1CCN(c2cccc(Cl)c2)CC1,inactive,inactive,inactive,inactive,inactive,inactive,inactive,inactive,inactive,inactive,0.977 µM (active),8.71 µM (active),–,10.7 µM (active),inactive,15.5 µM (active)
CCC(C)n1c(=O)[nH]c(C)c(Br)c1=O (centres undefined),inactive,inactive,inactive,inactive,inactive,inactive,inactive,inactive,inactive,inactive,inactive,39.9 µM (active),–,inactive,inactive,–
CCC/C(=N\OCC)C1=C(O)CC(CC(C)SCC)CC1=O (centres undefined),inactive,inactive,inactive,inactive,inactive,48.9 µM (active),inactive,inactive,inactive,inactive,11.3 µM (active),8.99 µM (active),31.9 µM (active),inactive,inactive,–
CCCCP(CCCC)CCCC,inactive,inactive,inactive,inactive,inactive,inactive,inactive,inactive,inactive,inactive,35.6 µM (active),31.7 µM (active),–,inactive,inactive,–
N#CCNCC#N,inactive,inactive,inactive,inactive,inactive,inactive,inactive,inactive,inactive,inactive,inactive,inactive,inactive,inactive,inactive,–
COc1cc(OC)nc(NC(=O)NS(=O)(=O)c2ncccc2C(=O)N(C)C)n1,inactive,inactive,inactive,inactive,inactive,inactive,inactive,inactive,inactive,inactive,inactive,inactive,inactive,inactive,inactive,–
N#CCBr,inactive,inactive,inactive,inactive,inactive,inactive,inactive,inactive,inactive,inactive,inactive,inactive,–,inactive,inactive,inactive
c1ccc(N2CCNCC2)cc1,inactive,inactive,inactive,inactive,inactive,inactive,inactive,inactive,inactive,inactive,inactive,inactive,inactive,inactive,inactive,–
C[C@]1(O)CC[C@H]2[C@@H]3CCC4=CC(=O)CC[C@]4(C)[C@@]3(F)[C@@H](O)C[C@@]21C,inactive,inactive,inactive,inactive,inactive,48.9 µM (active),inactive,inactive,inactive,inactive,inactive,71.4 µM (active),–,inactive,inactive,–
CCOP(=S)(Oc1cnc(C(C)(C)C)nc1)OC(C)C (centres undefined),inactive,inactive,inactive,inactive,inactive,24.3 µM (active),39.9 µM (active),63.3 µM (active),39.9 µM (active),10 µM (active),35.6 µM (active),0.356 µM (active),1.59 µM (active),–,1.59 µM (active),22.4 µM (active)
COC(=O)C(C)Oc1ccc(Oc2ccc(Cl)cc2Cl)cc1 (centres undefined),inactive,inactive,inactive,inactive,inactive,inactive,inactive,inactive,inactive,inactive,inactive,5.64 µM (active),31.7 µM (active),38.9 µM (active),–,–
